According to ChEMBL document CHEMBL1157539, “Thousands of chemical starting points for antimalarial lead identification” (Nature, 2010):

Experiments:
Type in all cases: functional
[1] = system: Plasmodium falciparum; assay: GSK_TCMDC: Inhibition of Plasmodium falciparum 3D7 in whole red blood cells, using parasite LDH activity as an index of growth. Test compounds present at 2uM
[2] = system: Plasmodium falciparum; assay: GSK_TCMDC: Inhibition of Plasmodium falciparum Dd2 in whole red blood cells, using parasite LDH activity as an index of growth. Test compounds present at 2uM
[3] = system: HepG2; assay: GSK_TCMDC: Percent inhibition of human HepG2 cell line. Test compounds present at 10uM.

CCc1ccc(-c2nc3cc(NC(=O)c4ccc([N+](=O)[O-])o4)ccc3o2)cc1
Inhibition [1]: 97% | Inhibition [2]: 80% | Inhibition [3]: 4%

CCOc1cc(C)ccc1NC1CCN(CCCCNC(=O)c2ccc(NC(=O)c3ccc(Cl)cc3)cc2)CC1
Inhibition [1]: 100% | Inhibition [2]: 70% | Inhibition [3]: 17%

COCCNCc1ncsc1-c1ccc2c(Nc3cc(O)ccc3C)ccnc2c1
Inhibition [1]: 100% | Inhibition [2]: 40% | Inhibition [3]: 9%

COc1ccc(C=Cc2ccc(-c3c(C)[nH]c(C)c(Cl)c3=O)cc2)cc1OC
Inhibition [1]: 97% | Inhibition [2]: 96% | Inhibition [3]: 12%

O=C(O)C(F)(F)F.O=C1CCCN1CCCNCc1cccc(-c2ccc(-c3nc4cc(C(F)(F)F)ccc4[nH]3)s2)c1
Inhibition [1]: 100% | Inhibition [2]: 99% | Inhibition [3]: 19%

COc1ccc(CNC2Cc3ccccc3C2)cc1-c1ccc(S(=O)(=O)NCCc2ccccn2)s1.O=C(O)C(F)(F)F
Inhibition [1]: 92% | Inhibition [2]: 22% | Inhibition [3]: 11%

O=c1cc(NCCCCNCc2cccc(Cl)c2)[nH]c2ccccc12
Inhibition [1]: 98% | Inhibition [2]: 41% | Inhibition [3]: 2%

COc1ccc(CCNc2nc(NCCc3cnc[nH]3)nc(NCc3cccc4ccccc34)n2)cc1OC
Inhibition [1]: 98% | Inhibition [2]: 16% | Inhibition [3]: 2%

Cc1cc(=O)[nH]c(-n2nc(C)cc2NC(=O)CC(c2ccccc2)c2ccccc2)n1
Inhibition [1]: 90% | Inhibition [2]: 62% | Inhibition [3]: 42%

Oc1ccc(CCNc2nc(N/N=C/c3ccc(Cl)cc3)nc(N3CCNCC3)n2)cc1
Inhibition [1]: 100% | Inhibition [2]: 68% | Inhibition [3]: 14%

Cc1cc2ccc(/C=C/C(=O)NC3CCC(CCN4CCc5ccc(C#N)cc5CC4)CC3)cc2[nH]1.Cl (stereo unspecified)
Inhibition [1]: 84% | Inhibition [2]: 56% | Inhibition [3]: 19%

Cc1ccc(Nc2nccc(NCC(O)c3cccc(C(F)(F)F)c3)n2)cc1 (stereo unspecified)
Inhibition [1]: 99% | Inhibition [2]: 74% | Inhibition [3]: 19%

COc1ccc2nccc([C@@H](O)CN3CCC(NCc4ccc5scnc5c4)CC3)c2c1.O=C(O)C(=O)O
Inhibition [1]: 100% | Inhibition [2]: 93% | Inhibition [3]: 17%

C#CCNCc1ccc(-c2ccc(-c3nc4cc(C(F)(F)F)ccc4[nH]3)s2)cc1.O=C(O)C(F)(F)F
Inhibition [1]: 98% | Inhibition [2]: 28% | Inhibition [3]: 37%

CCNC(=O)Nc1cccc(-c2cccc(-c3nc4cccc(C)c4[nH]3)c2)c1
Inhibition [1]: 85% | Inhibition [2]: 31% | Inhibition [3]: 7%

CN1CCC(c2c[nH]c3ccc(NC(=O)Nc4ccc(-c5ccncc5)cc4Cl)cc23)CC1
Inhibition [1]: 100% | Inhibition [2]: 7% | Inhibition [3]: 31%

COc1ccc2nccc([C@@H](O)CN3CCC(NCc4ccc5c(c4)NC(=O)CO5)CC3)c2c1.Cl
Inhibition [1]: 99% | Inhibition [2]: 6% | Inhibition [3]: 1%

COc1cc(SC)ccc1C(=O)N1CC(C)CC(C)C1 (stereo unspecified)
Inhibition [1]: 98% | Inhibition [2]: 66% | Inhibition [3]: 5%

CCN(CC)CCN(Cc1ccc(-c2ccc(C(F)(F)F)cc2)cc1)C(=O)Cn1c(CCc2ccc(F)c(F)c2F)nc(=O)c2ccccc21.O=C(O)C(O)C(O)C(=O)O
Inhibition [1]: 97% | Inhibition [2]: 66% | Inhibition [3]: 38%

CC(=O)Nc1ccc(CN2CCc3ccc(NS(=O)(=O)c4cccc(OCc5ccc(Cl)cc5)c4)cc3CC2)s1
Inhibition [1]: 93% | Inhibition [2]: 7% | Inhibition [3]: 23%

O=C(O)C(F)(F)F.Oc1ccc(CCNc2nc(NCc3ccccc3Oc3ccc(C(F)(F)F)cc3)nc(N3CCNCC3)n2)cc1
Inhibition [1]: 86% | Inhibition [2]: 2% | Inhibition [3]: 26%

CC(C)CCNC(=N)Nc1ccc(OCCCOc2ccc(NC(=N)NCCC(C)C)cc2)cc1
Inhibition [1]: 100% | Inhibition [2]: 95% | Inhibition [3]: 0%

CC(=O)Nc1ccc(C(=O)Nc2cccc(-c3cccc(-c4nc5ccccc5[nH]4)c3)c2)cn1
Inhibition [1]: 100% | Inhibition [2]: 100% | Inhibition [3]: 3%

Cl.NC1=NC(c2ccccc2)N(c2ccc(Cl)c(Cl)c2)C(N)=N1 (stereo unspecified)
Inhibition [1]: 94% | Inhibition [2]: 0% | Inhibition [3]: 13%

Cc1cc(O)c(-c2ccc(Sc3ccc(Cl)cc3)cc2)c(C)n1
Inhibition [1]: 92% | Inhibition [2]: 84% | Inhibition [3]: 0%

Cl.O=S(=O)(c1ccc(OCc2ccc(Cl)cc2)cc1)c1cc2c(cc1OCc1ccccc1)CCN(C1CCC1)CC2
Inhibition [1]: 89% | Inhibition [2]: 13% | Inhibition [3]: 17%

CN1CCN(CCCCNc2c3ccccc3nc3ccccc23)CC1
Inhibition [1]: 100% | Inhibition [2]: 0% | Inhibition [3]: 37%

CCc1c(C)nc(-n2nc(C)cc2NC(=O)CC(c2ccccc2)c2ccccc2)[nH]c1=O
Inhibition [1]: 97% | Inhibition [2]: 98% | Inhibition [3]: 41%

N#Cc1cccc(Nc2nccc(NCC(O)c3ccc(C(F)(F)F)cc3)n2)c1 (stereo unspecified)
Inhibition [1]: 100% | Inhibition [2]: 98% | Inhibition [3]: 23%

O=C(NCc1ccc(C(=O)NCc2cccc3ccccc23)cc1)c1ccc(O)c(-c2ccc(Cl)c(Cl)c2)c1
Inhibition [1]: 100% | Inhibition [2]: 31% | Inhibition [3]: 0%

Cc1ccc(-c2nc3cc(C(=O)NC4CCN(Cc5ccccc5)CC4)ccc3[nH]2)cc1
Inhibition [1]: 100% | Inhibition [2]: 53% | Inhibition [3]: 20%

COc1ccc(N2CCN(CCCOc3ccc(NC(=O)c4cc(Cl)cc(Cl)c4)cc3)CC2)c(OC)c1
Inhibition [1]: 100% | Inhibition [2]: 41% | Inhibition [3]: 38%

Cc1cc(C2CCN(CCCCNC(=O)c3ccc(NC(=O)c4ccc(Cl)cc4)cc3)CC2)c(C)cc1OCc1ccccn1.Cl
Inhibition [1]: 96% | Inhibition [2]: 65% | Inhibition [3]: 18%

COc1ccc(CCC(C)(C)NCC(O)c2cccc(C(F)(F)F)c2)cc1 (stereo unspecified)
Inhibition [1]: 99% | Inhibition [2]: 98% | Inhibition [3]: 26%

CC(Nc1ccc2c(c1)OCCO2)C(=O)Nc1cc(C(F)(F)F)ccc1N1CCOCC1 (stereo unspecified)
Inhibition [1]: 98% | Inhibition [2]: 70% | Inhibition [3]: 0%

Nc1c(-c2ccc(C(=O)NCCNCc3ccccc3)cc2)cnn1-c1ccc(C(F)(F)F)cc1.O=C(O)C(F)(F)F
Inhibition [1]: 85% | Inhibition [2]: 2% | Inhibition [3]: 23%

O=C(/C=C/c1ccc(Cl)c(Cl)c1)NC1CCN(Cc2ccc(O)cc2)CC1.O=C(O)C(F)(F)F
Inhibition [1]: 100% | Inhibition [2]: 43% | Inhibition [3]: 0%
